Where a name gives a salt, the structure may show the parent alone.
What was measured:
Conditions in all cases: incubation time: 27 h, anaerobic, 37 °C;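 for the amine columns active = adjusted P below 0.05 in both replicates with a change the same way and a mean fold change under 0.8 or over 1.25; inactive = the rest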
[1] = system: Clostridium sporogenes DSM 1664; assay: growth (OD595) fold change vs plate DMSO controls (fold change (ratio)); higher = more growth
In short: (§1)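 The 96-well mGAM cultures had been kept anaerobic for 27 h at 37 °C before being shaken and read at 595 nm. Blank subtraction, compound background correction with 20 µM compound solutions in water, and a calibration factor of 5 turned the readings into OD. Growth is given as the fold change versus the median of plate DMSO controls. Fold changes above 1.5 were set to NA, and the values are means of 2 biological replicates.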

Escherichia coli IAI1 [2] = assay: as above
In short: as §1

[3] = system: Klebsiella aerogenes DSM 30053; assay: as above
In short: as §1

[4] = system: Ruminococcus gnavus DSM 108212; assay: as above
In short: as §1

[5] = system: Klebsiella aerogenes DSM 30053; assay: fold change of Histamine concentration vs plate DMSO controls (fold change (ratio)); higher = more amine produced, active = hit call of the paper (significant change in both replicates, either direction)
In short: (§2)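 Amines were quantified by LC–triple-quadrupole MS in dynamic MRM mode against external calibration curves, with drift correction within each batch. The samples were whole anaerobic mGAM cultures of four gut bacterial strains, grown for 27 h at 37 °C in 80 µL wells and extracted with cold acetonitrile/methanol with 0.1% formic acid, then centrifuged. Values are reported as fold change over DMSO controls on the same plate. The mean of 2 biological replicates is given.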

[6] = system: Clostridium sporogenes DSM 1664; assay: fold change of Tryptamine concentration vs plate DMSO controls (fold change (ratio)); higher = more amine produced, active = hit call of the paper (significant change in both replicates, either direction)
In short: as §2

[7] = system: Ruminococcus gnavus DSM 108212; assay: as above
In short: as §2

Escherichia coli IAI1 [8] = assay: fold change of Putrescine concentration vs plate DMSO controls (fold change (ratio)); higher = more amine produced, active = hit call of the paper (significant change in both replicates, either direction)
In short: as §2

[9] = system: Klebsiella aerogenes DSM 30053; assay: as above
In short: as §2

Escherichia coli IAI1 [10] = assay: fold change of Cadaverine concentration vs plate DMSO controls (fold change (ratio)); higher = more amine produced, active = hit call of the paper (significant change in both replicates, either direction)
In short: as §2

[11] = system: Klebsiella aerogenes DSM 30053; assay: as above
In short: as §2

[12] = system: Ruminococcus gnavus DSM 108212; assay: fold change of 2-Phenylethylamine concentration vs plate DMSO controls (fold change (ratio)); higher = more amine produced, active = hit call of the paper (significant change in both replicates, either direction)
In short: as §2

| SMILES | growth [1] | growth (Escherichia coli IAI1 [2]) | growth [3] | growth [4] | fold change of Histamine concentration [5] | fold change of Tryptamine concentration [6] | fold change of Tryptamine concentration [7] | fold change of Putrescine concentration (Escherichia coli IAI1 [8]) | fold change of Putrescine concentration [9] | fold change of Cadaverine concentration (Escherichia coli IAI1 [10]) | fold change of Cadaverine concentration [11] | fold change of 2-Phenylethylamine concentration [12] |
| --- | --- | --- | --- | --- | --- | --- | --- | --- | --- | --- | --- | --- |
| CO[C@@H]1[C@@H](O[C@@H]2O[C@H](C)[C@@H](O[C@H]3C[C@@](C)(O)[C@@H](O)[C@H](C)O3)[C@H](N(C)C)[C@H]2O)[C@@H](CC=O)C[C@@H](C)[C@@H](O[C@H]2CC[C@H](N(C)C)[C@@H](C)O2)/C=C/C=C/C[C@@H](C)OC(=O)C[C@H]1OC(C)=O [Acetyl spiramycin] (20 µM) | 0.00073 | 1.03 | 0.958 | 0.154 | 0.621 (active) | 0.0194 (active) | 0.153 (active) | 0.875 (inactive) | 1.03 (inactive) | 0.989 (inactive) | 1.03 (inactive) | 0.156 (active) |
| CCOc1ccccc1OCCN[C@H](C)Cc1ccc(OC)c(S(N)(=O)=O)c1 [(R)-Tamsulosin hydrochloride] (20 µM) | 0.839 | 0.964 | 1.03 | 1.01 | 0.94 (inactive) | 0.98 (inactive) | 1.02 (inactive) | 1 (inactive) | 1.01 (inactive) | 1.01 (inactive) | 1 (inactive) | 0.976 (inactive) |
| CS(=O)(=O)CCNCc1ccc(-c2ccc3ncnc(Nc4ccc(OCc5cccc(F)c5)c(Cl)c4)c3c2)o1 [Lapatinib] (20 µM) | 1.05 | 1.05 | 1.02 | 1.01 | 1.03 (inactive) | 0.977 (inactive) | 1.03 (inactive) | 0.977 (inactive) | 1.02 (inactive) | 1.04 (inactive) | 1.01 (inactive) | 0.999 (inactive) |
| COc1ccc(C(=O)CC(=O)c2ccc(C(C)(C)C)cc2)cc1 [Avobenzone] (20 µM) | 0.839 | 0.95 | 0.975 | 0.891 | 1.01 (inactive) | 0.932 (inactive) | 1.02 (inactive) | 0.998 (inactive) | 0.993 (inactive) | 1.05 (inactive) | 0.988 (inactive) | 1.08 (inactive) |
| NC(=O)[C@@H]1CCCN1C(=O)[C@H](Cc1c[nH]cn1)NC(=O)[C@@H]1CCC(=O)N1 [Thyrotropin-Releasing Hormone] (20 µM) | 0.956 | 0.979 | 1.02 | 0.996 | 0.966 (inactive) | 0.998 (inactive) | 1 (inactive) | 1.02 (inactive) | 1 (inactive) | 0.999 (inactive) | 1 (inactive) | 0.998 (inactive) |
| N=C(N)NCCN1CCCCCCC1 [Guanethidine sulfate] (20 µM) | 1.13 | 0.988 | 1.1 | 0.933 | 0.834 (inactive) | 1.07 (inactive) | 1.1 (inactive) | 0.97 (inactive) | 0.953 (inactive) | 0.9 (inactive) | 1.04 (inactive) | 1.11 (inactive) |
| CC(C)NCC(O)COc1ccc(COCCOC(C)C)cc1 (centres undefined) [Bisoprolol hemifumarate] (20 µM) | 1.1 | 0.975 | 0.97 | 0.79 | 0.965 (inactive) | 1.2 (inactive) | 1.09 (inactive) | 1 (inactive) | 0.846 (inactive) | 0.99 (inactive) | 1.13 (inactive) | 1.09 (inactive) |
| Cn1c(=O)c2c(ncn2CCO)n(C)c1=O [Etofylline] (20 µM) | 0.922 | 1.01 | 1.01 | 1.04 | 0.983 (inactive) | 0.964 (inactive) | 0.853 (inactive) | 1.01 (inactive) | 0.997 (inactive) | 1.03 (inactive) | 1 (inactive) | 0.839 (inactive) |
| CC(=O)N[C@@H](CC(C)C)C(=O)O [N-Acetyl-L-leucine] (20 µM) | 1.1 | 0.831 | 0.991 | 1 | 0.86 (inactive) | 0.964 (inactive) | 1.03 (inactive) | 0.892 (inactive) | 1.01 (inactive) | 1.07 (inactive) | 1.03 (inactive) | 1.04 (inactive) |
| Cc1ccc(S(=O)(=O)NC(=O)NN2CC3CCCC3C2)cc1 (centres undefined) [Gliclazide] (20 µM) | 1.15 | 1.06 | 0.986 | 0.999 | 1.04 (inactive) | 1.06 (inactive) | 1.12 (inactive) | 0.995 (inactive) | 1 (inactive) | 0.883 (inactive) | 1 (inactive) | 1.12 (inactive) |
| CC(C[N+](C)(C)C)OC(N)=O (centres undefined) [Bethanechol chloride] (20 µM) | 0.85 | 0.962 | 0.937 | 0.707 | 0.98 (inactive) | 1.01 (inactive) | 1.01 (inactive) | 1.03 (inactive) | 1.01 (inactive) | 1 (inactive) | 1 (inactive) | 1.01 (inactive) |
| CCOc1cc(CC(=O)N[C@@H](CC(C)C)c2ccccc2N2CCCCC2)ccc1C(=O)O [Repaglinide] (20 µM) | 1.11 | 1.2 | 0.993 | 0.81 | 0.982 (inactive) | 1.18 (inactive) | 1.09 (inactive) | 1.14 (inactive) | 0.966 (inactive) | 1.01 (inactive) | 1.03 (inactive) | 1.13 (inactive) |

Source: the supplement of paper PMC12494721
